Screening data from PubChem BioAssay.
Many of the other results were omitted from the sample, so hits are more common in it than they were.
15-hLO-2 inh – blocks human 15-lipoxygenase 2 activity; hit rate 0.56% among 110,000; O15296; AID 881; purified 15hLO-2, xylenol orange hydroperoxide absorbance; Potency, µM (series often up to 57.1 µM), for inactives: at the top dose activity change, negative = inhibition, hits mostly inhibitors; note: potency is the fitted concentration of half-maximal effect; nearly all actives have a fitted effect of over 60% in size
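Screening format was qHTS against 50 nM purified 15hLO-2 in Hepes pH 7.5 with detergent. Activity follows hydroperoxide formation from 45 uM arachidonic acid, measured as 573:405 nm absorbance ratio of the ferric-xylenol orange complex.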
12-hLO inh – 12-hLO (ALOX12) enzyme inhibition; purified 12-hLO, xylenol orange hydroperoxide absorbance; Potency, µM (highest dose often 57.1 µM), without a hit: top-dose activity change, negative = inhibition, usual class: inhibitors; hit rate 0.12% among 150,000; AID 1452; note: potency is the fitted concentration of half-maximal effect; nearly all actives have a fitted effect of over 55% in size
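Xylenol orange chromogenic assay: hydroperoxide from 12hLO oxidises Fe(II), giving red-shifted Fe(III)-XO absorbance. Conditions: 150 nM enzyme, 40 uM arachidonic acid, 25 mM Hepes pH 7.0, 0.01% Triton X-100, 30 min, room temperature.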
IMPase Li inh – IMPase inhibition in cells with lithium potentiation; Potency, µM (doses to about 59.4 µM), without a hit: at the highest dose activity, negative = IMPase inhibition, most hits filed as inhibitors; CHO-M1 cells, IP1 TR-FRET (IP-One), carbachol + lithium; hit rate 0.35% among 210,000;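 note: IP1 builds up when IMPase is blocked and the TR-FRET signal falls; potency is the fitted concentration of half-maximal effect; plate controls were basal vehicle for no effect and high inhibitor control for full effect; nearly all actives have a fitted effect of over 50% in size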
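Test compounds were applied to CHO-M1 cells previously cultured for 16–30 h at 2000 per well. A small lithium amount accompanied them; after 30 min at 37C, IP1 was quantified by TR-FRET.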
IMPase inh – cell-permeable inhibitors of inositol monophosphatase (IMPase); P97697; CHO-M1 cells, IP1 accumulation, HTRF TR-FRET ratio; inhibition (IP1 accumulation), % at 46.1 µM; 120,000 tested, under 10 active; AID 901; active = well fitted curve in the direction sought with a large enough effect in the signal ratio, not every such curve was filed as active; inconclusive = small, poorly fitted or top-dose-only effect, or a change in a side signal; inactive = no such curve, though single readings can be large or run the other way; the % refers to the signal ratio;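 note: cells stimulated with carbachol in lithium chloride buffer; plate controls were DMSO basal wells for no effect and reference inhibitor wells for full effect; higher means more IMPase inhibition seen as more IP1 and lower FRET ratio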
Target sequence (P97697 whole entry, looked up): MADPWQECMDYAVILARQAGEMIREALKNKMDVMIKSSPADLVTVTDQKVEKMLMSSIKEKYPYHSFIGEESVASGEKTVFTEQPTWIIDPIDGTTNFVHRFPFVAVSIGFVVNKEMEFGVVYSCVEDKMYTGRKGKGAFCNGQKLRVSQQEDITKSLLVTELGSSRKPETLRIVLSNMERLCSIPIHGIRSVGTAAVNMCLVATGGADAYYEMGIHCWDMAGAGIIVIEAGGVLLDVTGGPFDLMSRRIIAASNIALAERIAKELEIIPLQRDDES
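Measured: the HTRF emission ratio (665/620 nm) plus the 620 nm donor channel, each fitted to the Hill equation to give AC50. Cells were CHO-M1 given compounds up to 46 uM and a 30 min carbachol stimulation at 37C.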
PNC assembly inh – inhibitors of perinucleolar compartment assembly; hit rate 3.1% among 140,000; PC3M PTB-GFP, PNC prevalence imaging, 16 h; stronger effect = lower value; activity change (PNC), negative = inhibition, % at 10 µM;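 active = readout at or below -70, meaning at least 70% loss of cells showing the perinucleolar compartment, a nuclear body marking cancer cells; inconclusive = readout between -30 and a set limit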;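 note: plate controls were DMSO wells for no effect and camptothecin positive control wells for full effect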
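Read-out is percentage of cells bearing a perinucleolar compartment, from automated 20x imaging of fixed, Hoechst-stained PC3M PTB-GFP cells. Cells were seeded 4 h, then exposed 16 h to compound (23 nl of library stock) in duplicate plates.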
* hit, by the source's call; ? = inconclusive; · = no result shown; [ ] = another dose, or the depositor's remark. Unless noted, calls come from the whole dose curve; as a rule, active = well fitted curve in the direction sought with a large enough effect; inconclusive = small, poorly fitted or top-dose-only effect, or another doubt; inactive = no such curve, though single readings can be large; an effect the other way counts as inactive or inconclusive. Unless noted, % is set by controls: 0 for no effect and ±100 for the full control effect.

SMILES	15-hLO-2 inh	12-hLO inh	IMPase Li inh	IMPase inh	PNC assembly inh
CC(C)(C)n1nnnc1C(c1ccc(Cl)cc1)N1CCCc2ccccc21 (stereo not given)	-5.7%	-5.5%	-1.3%	6.3	-88.3*
C=CCSc1nc2c(N)ncnc2n1[C@@H]1O[C@H](CO)[C@@H](O)[C@@H]1O	-6.7%[11.4 µM]	1.4%[11.4 µM]	-11.0%	·	·
CCCc1nnc(N2C(=O)c3cccc4cccc(c34)C2=O)s1	-2.5%	-1.8%	20.0%[38.3 µM]	-6.7	20.7
CC(C)NS(=O)(=O)c1ccc(NC(=S)NC(=O)c2ccc(-c3ccccc3)cc2)cc1	20µM*	?	16.6%[38.3 µM]	-0.8	5.0
CCOc1ccccc1NC(=O)CSc1nnc(-c2ccco2)n1Cc1ccco1	0.6%	-8.4%	17.6%[38.3 µM]	3.8	-22.8
O=c1c2cc(Br)ccc2nc(-c2ccc([N+](=O)[O-])cc2)n1O	·	·	7.9%	·	·
O=C1CC(N2CCOCC2)C(=O)N1c1ccccc1Cl (stereo not given)	-15.3%	-0.3%	14.2%[38.3 µM]	4.2	-94.0*
O=C1CC(c2ccco2)CC(O)=C1C=NCCN1CCN(C(=O)Nc2ccc(Cl)cc2)CC1 (stereo not given)	·	0.6%	2.2%	·	-99.1*
N#CNC(N)=Nc1ccc(Cl)cc1	3.8%[11.4 µM]	1.5%[11.4 µM]	2.5%	·	·
Cc1ccc(S(=O)(=O)N(CCc2ccccc2)CC(=O)Nc2ccc(Br)cc2)cc1	·	·	·	0.8	·
COc1ccc(OC)c(/C=C/C(=O)NC2=NCCS2)c1	·	·	11.2µM*	·	·
COc1ccc(N2C(=O)S[C@@H]3CS(=O)(=O)C[C@@H]32)cc1	·	2.3%	9.2%	·	-113.4*
Cc1nc(NC(=S)NC(=O)c2cncc(Br)c2)ccc1Br	·	·	-6.6%	·	·
O=C(Nc1ccc(F)cc1)N1CCN(c2ccccc2F)CC1	·	·	·	14.1	·
CC(C)(C)c1cc(/C=C(\C#N)C(N)=S)cc(C(C)(C)C)c1O	12.6µM*	-23.5%	22.2%	10.7	·
O=C(O)c1cc(-c2cccnc2)nc2ccc(Br)cc12	·	·	2.82µM*	·	·
CC1(C)C[C@](C)(C(=O)c2ccccc2)C=C1c1ccccc1	·	·	18.3%	·	·
CCC(=O)CCC(=O)c1ccc2ccccc2c1	·	3.2%	-1.0%	·	?
COc1ccc(-c2nc(C)sc2CC(=O)O)cc1	·	-1.4%	1.4%	0.1	-100.0*
O=C(CCN1C(=O)/C(=C/C=C/c2ccccc2)SC1=S)Nc1ccccn1	·	·	-13.3%	·	·
Cc1ccccc1NC(=O)Nc1cccs1	-17.6%	-6.9%	12.6%[38.3 µM]	1.9	?
O=C(c1cnccn1)N1CCC[C@@]2(CCN(Cc3ccccc3)C2)C1	0.9%	1.4%	-2.1%	·	·
COc1ccc(C(=O)Oc2ccc(C(C)=O)cc2)c(OC)c1	-3.9%	-5.8%	12.0%[38.3 µM]	12.0	-83.0*
CCOC(=O)c1c(CN(CC)CC)oc2ccc(OC)cc12	·	4.0%	3.7%	-5.3	-100.0*
CC1CCN(c2ccccc2NC(=S)NC(=O)c2ccc(-c3cccc([N+](=O)[O-])c3)o2)CC1	15.8µM*	-5.8%	-12.3%[38.3 µM]	6.0	?
SMILES	15-hLO-2 inh	12-hLO inh	IMPase Li inh	IMPase inh	PNC assembly inh
O=C(CCCCCn1c(SCc2ccncc2)nc2ccccc2c1=O)NCc1ccco1	·	-2.9%	20.1%	22.7	-100.0*
Cn1c(=O)c2sccc2n2c(CCCC(=O)NCc3ccc4c(c3)OCO4)nnc12	-8.3%	-0.1%	-7.2%[38.3 µM]	7.5	-100.0*
O=C1c2cccc(OCc3ccc(F)cc3)c2CCN1Cc1ccccc1	·	-5.1%	19.0%	7.3	-81.6*
CCn1c(SCC(=O)Nc2nnc(C)s2)nc2c(c1=O)SC(C)C2 (stereo not given)	-2.7%	0.7%	13.0%[38.3 µM]	2.2	?
Cc1ccc(N(CC(=O)NCc2cccs2)S(=O)(=O)c2cccs2)cc1	18.9%	9.1%	5.9%[38.3 µM]	6.4	-83.5*
CCCS(=O)(=O)N1CCN(C(=O)COc2ccc(-c3ccccc3)cc2)CC1	·	-3.6%	6.9%	-6.7	-87.6*
CC(=O)Nc1ccc(S(=O)(=O)NCc2ccc3c(c2)cc(C)n3C)cc1	-2.4%	4.5%	0.1%[38.3 µM]	3.5	1.9
COC(=O)C1=C(C)NC(C)=C(C(=O)OCCN(C)Cc2ccccc2)[C@H]1c1cccc([N+](=O)[O-])c1	25.5%[25.6 µM]	-0.7%[25.6 µM]	4.9%	4.6[20.6 µM]	·
